The source of these data is PubChem BioAssay (NCATS).

Results filed as inconclusive are left out. Activity calls are given as the source filed them. Unless noted, the call rests on the fitted dose curve; in most records, active means well fitted curve in the direction sought with a large enough effect in the repeat runs; inconclusive means weak or mixed curves; inactive means no such curve, though single readings can be large; an effect the other way counts as inactive or inconclusive.

Sequence of Cytochrome P450 2D6 (Homo sapiens) (P10635 whole entry, looked up): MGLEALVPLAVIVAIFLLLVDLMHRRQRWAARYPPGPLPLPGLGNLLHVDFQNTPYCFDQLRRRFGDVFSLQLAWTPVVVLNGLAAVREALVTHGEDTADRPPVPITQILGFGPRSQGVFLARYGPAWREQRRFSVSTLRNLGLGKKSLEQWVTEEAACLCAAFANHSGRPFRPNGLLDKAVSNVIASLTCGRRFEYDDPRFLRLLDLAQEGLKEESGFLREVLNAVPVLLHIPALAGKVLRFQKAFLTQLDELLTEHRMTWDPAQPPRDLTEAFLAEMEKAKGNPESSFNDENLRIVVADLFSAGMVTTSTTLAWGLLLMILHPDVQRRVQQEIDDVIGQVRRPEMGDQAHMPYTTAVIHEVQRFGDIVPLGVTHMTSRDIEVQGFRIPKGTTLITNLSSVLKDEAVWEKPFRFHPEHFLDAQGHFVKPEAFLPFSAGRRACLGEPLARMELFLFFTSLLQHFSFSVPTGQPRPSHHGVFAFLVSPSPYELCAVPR

For one test, the target named is Calcium and integrin-binding protein 1 (Homo sapiens) (UniProt Q99828). Kind of test: Primary qHTS for Identification of Calcium Integrin Binding Protein 1 (CIB1) Competitor (AID 1508620; active means well fitted curve in the direction sought with a large enough effect; an effect the other way counts as inactive or inconclusive; further: top concentration of the series differs between compounds). Particulars: CIB1-GST / FITC-alphaIIb peptide fluorescence polarization; series mostly up to 114 µM. The gist of the method: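 Fluorescence polarization competition: GST-tagged CIB1 (1 uM final) preincubated with compound 15 min at room temperature, then FITC-labelled alphaIIb peptide (100 nM final) added. After 15 min at room temperature, polarization read at Ex 480/Em 540.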
Sequence of Calcium and integrin-binding protein 1 (Homo sapiens) (Q99828 whole entry, looked up): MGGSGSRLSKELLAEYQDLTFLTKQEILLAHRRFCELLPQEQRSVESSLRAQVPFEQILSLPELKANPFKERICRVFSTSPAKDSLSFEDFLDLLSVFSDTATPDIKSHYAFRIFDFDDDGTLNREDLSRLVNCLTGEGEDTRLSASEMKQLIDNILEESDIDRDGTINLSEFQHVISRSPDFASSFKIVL
For orientation: qHTS replaces the single test concentration by a dilution series.
For `CCNC(=O)[C@@H]1CCCN1C(=O)[C@H](CCCN=C(N)N)NC(=O)[C@H](CC(C)C)NC(=O)[C@@H](CC(C)C)NC(=O)[C@H](Cc1ccc(O)cc1)NC(=O)[C@H](CO)NC(=O)[C@H](Cc1c[nH]c2ccccc12)NC(=O)[C@H](Cc1cnc[nH]1)NC(=O)[C@@H]1CCC(=O)N1`, the result was inactive.
Consider `COc1ccc(C2(CNC(=O)[C@](C)(Cc3c[nH]c4ccccc34)NC(=O)Nc3ccc([N+](=O)[O-])cc3)CCCCC2)nc1`, for which the result was inactive.
Same read-out and setting: the entry for `CCN(CC)Cc1cccc(/C=C/c2nc3ccc(F)cc3c(=O)n2-c2ccccc2Cl)n1` is “inactive”.
Consider `C=C(C(=O)O)C1CC2=C(C)C(=O)CC2C(C)CC1O` (centres undefined), for which the outcome was inactive.

A further test addresses Cytochrome P450 2D6 (Homo sapiens) (UniProt P10635). Put plainly: Cytochrome P450 family 2 subfamily D member 6 (CYP2D6) small molecule antagonists: luciferase biochemical (cell-free) qHTS assay (AID 1645840). Further: nearly all actives have a fitted effect of over 55% in size. Further: potency means the concentration at half of the fitted maximal effect. The conditions noted are these: P450-Glo CYP2D6 enzyme, luciferin luminescence, 1 h; series mostly up to 57.4 µM. In outline: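 P450-Glo CYP2D6 system: proluciferin substrate converted by enzyme to luciferin, read by luminescence proportional to activity. Enzyme-substrate mix with compound 10 min at room temperature, then NADPH regeneration 1 h before detection reagent.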
Turning to `CC(C)n1cnc2c(Nc3cccc(Cl)c3)nc(NCCO)nc21`, the Potency was 16.9 µM (active).
Same read-out and setting: the figure for `COc1cccc(NC[C@@H](O)Cn2c3ccc(Br)cc3c3cc(Br)ccc32)c1` is 8.49 µM (active).
For the molecule `C[C@@H](O[C@H]1OCCN(Cc2n[nH]nc2CN(C)C)[C@H]1c1ccc(F)cc1)c1cc(C(F)(F)F)cc(C(F)(F)F)c1`, the Potency was 15.1 µM (active).
In the case of `COc1cc2nc(-c3cc(F)ccc3O)nc(N[C@@H]3CNC[C@H]3C(C)(C)O)c2cc1OC`, the Potency was 19 µM (active).
Same read-out and setting: the figure for `c1ccc(-c2cnc(Nc3ccc(OCCN4CCCC4)cc3)s2)cc1` is 10.7 µM (active).
In the case of `Fc1ccccc1CNCc1ccc(-c2ccnc3[nH]ccc23)cc1`, the Potency was 0.477 µM (active).
On the same count and under the same terms, under `CCCCc1nc(C)c(CC(=S)N(C)C)c(=O)n1Cc1ccc(-c2ccccc2-c2nn[nH]n2)cc1` stands “inactive”; under `CNc1nc(-c2ccc3c(N)n[nH]c3c2)cc(N2CC(C(=O)NC3CCCCC3)CCC2C)n1` (centres undefined), 23.9 µM (active); under `CNc1cc(OC)c(C(=O)N[C@@H]2CCN(Cc3ccccc3)[C@@H]2C)cc1Cl`, 0.107 µM (active).
Same read-out and setting: under `C[C@H](NC(=O)C(C)(C)Oc1ccc(C(F)(F)F)cn1)[C@@H](Cc1ccc(Cl)cc1)c1cccc(C#N)c1` stands 1.9 µM (active); under `CN(C)CC(=O)Nc1ccc2[nH]c(=O)c3ccccc3c2c1`, “inactive”.
Still for that read-out and setting: under `C[C@@H](CN1CCC(n2c(=O)[nH]c3cc(Cl)ccc32)CC1)NC(=O)c1ccc2ccccc2c1` stands 10.7 µM (active).
`CC(C)c1ccc(NC(=O)C(c2ccccc2)N(C)C(=O)Cc2c[nH]c3ccccc23)cc1` (centres undefined): the Potency is 10.7 µM (active).
The same measure, in the same setting: under `COc1ccc2c(c1)CN(C(=O)CCN1CCC(Cc3ccccc3)CC1)CCS2` stands 0.536 µM (active).
The same measure, in the same setting: under `COc1ccc(C2(CNC(=O)[C@](C)(Cc3c[nH]c4ccccc34)NC(=O)Nc3ccc([N+](=O)[O-])cc3)CCCCC2)nc1` stands 3.01 µM (active).
